Laboratory results as given in PubChem BioAssay (NCATS).
Inconclusive results are not listed. Calls of active or inactive are those of the source. Unless noted, the call rests on the fitted dose curve; in most records, active means well fitted curve in either direction with a large enough effect (not every such curve was filed as active); inconclusive means small, poorly fitted or top-dose-only effect, or another doubt; inactive means flat fitted curve, though single readings scatter.

What was measured:
[1] = target: Lysosomal acid glucosylceramidase (Homo sapiens) (UniProt P04062); assay: Glucocerebrosidase-p2 (AID 348; in the data active means potency below about 10 µM; further: potency means the concentration at half of the fitted maximal effect); conditions: purified GBA, blue fluorogenic substrate, 40 min
Summary of the method: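 Compounds titrated from 0.6 nM upwards against 0.2 nM enzyme in pH 5.9 citric acid/KH2PO4, taurocholate, tween-20; blue fluorogenic substrate 80 uM, 40 min room temperature, stopped and read Ex 365/Em 440 for AC50.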

[2] = AP1 Signaling Pathway (AID 357); conditions: ME-180 AP-1-bla reporter, EGF-induced, beta-lactamase ratio, 5 h; at 7.69 µM (top of the series) unless noted;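 further: ME-180 reporter cells stimulated with EGF at its EC50 level; on the % scale 0 is the no-effect control and ±100 the full control effect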
Summary of the method: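 A ratiometric CCF4 readout (405 nm excitation; 460 and 530 nm emission) quantified AP-1-driven beta-lactamase in ME-180 cells after 5 h with compound and EC50 EGF; AC50 values were derived for activators and inhibitors.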

[3] = target: Cytochrome P450 1A2 (Homo sapiens) (UniProt P05177); assay: p450-cyp1a2 (AID 410; calls by dose curve; further: potency means the concentration at half of the fitted maximal effect;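 on activity change, negative = inhibition: -100% = full effect of reference inhibitor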); conditions: recombinant CYP1A2, luciferin-ME demethylation, luminescence; series mostly up to 57 µM
Summary of the method: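 Inhibition was calculated relative to 57 uM furafylline (full inhibition). The reaction used human CYP1A2 at 20nM with Luciferin-ME at its Km, 100uM, driven by an NADPH-regenerating system for 60 min at room temperature.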

[4] = NFAT Signaling Pathway (AID 444); conditions: Jurkat NFAT-bla M1, carbachol, beta-lactamase ratio, 5 h; at 7.69 µM (top of the series) unless noted;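 further: carbachol stimulus at about its EC50 of 1 µM final; on the % scale 0 is the no-effect control and ±100 the full control effect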
Summary of the method: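 Jurkat cells carrying an NFAT-driven β-lactamase reporter and co-transfected muscarinic M1 receptor were treated with compound plus carbachol (1 uM final, an EC50 level) for 5 h at 37 °C. CCF4 loading followed for 1 h at RT; 460/530 nm ratio gave %activity.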

[5] = Stat Signaling Pathway (AID 446); conditions: ME-180 SIE beta-lactamase reporter, IL-6 stimulated, 5 h; at 7.69 µM (top of the series) unless noted;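 further: ME-180 cervical cancer cells given 40 pM IL-6 alongside compound; SIE-controlled beta-lactamase reporter measured as 460/530 nm FRET emission ratio; on the % scale 0 is the no-effect control and ±100 the full control effect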
Summary of the method: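 Screening format detects activators and inhibitors alike: ME-180 SIE-bla cells stimulated at 40 pM IL-6 for 5 hrs with compound, then dual-emission beta-lactamase read at 405 nm excitation.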

[6] = target: Glucocorticoid receptor (Homo sapiens) (UniProt P04150); assay: GR-EFC Redistribution (AID 451; calls by dose curve; further: potency means the concentration at half of the fitted maximal effect); conditions: CHO-K1 GR-EFC translocation, beta-gal luminescence, 2 h
Summary of the method: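 CHO-K1 cells stably expressing nuclear-localized β-gal enzyme acceptor and GR fused C-terminally to the enzyme donor fragment; ligand-driven nuclear translocation restores β-gal by complementation. Compounds titrated up to 46 uM final, 2 h at 37 °C; luminescence read.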

[7] = target: Mitogen-activated protein kinase 10 (Mus musculus) (UniProt Q61831); assay: JNK3 AlphaScreen Assay (AID 530); conditions: JNK3 lysate, c-Jun phosphorylation; series mostly up to 57.1 µM;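 further: kinase came from lysate of stimulated human HepG2 cells; signal reports phosphorylation of biotinylated GST-cJun 1-79 at Ser73 with 10 µM ATP; on the % scale 0 is the no-effect control and ±100 the full control effect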
Summary of the method: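 JNK3 came from HepG2 lysates pre-activated with IL-1beta and TNF-alpha and phosphorylated biotinylated GST-cJun (1-79) at 10 uM ATP, pH 7.6, room temperature. Compounds were titrated. AlphaScreen signal used anti-phospho-cJun (Ser73) antibody.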

[8] = target: 3',5'-cyclic-AMP phosphodiesterase 4B (Homo sapiens) (UniProt Q07343); assay: qHTS Assay for Inhibitors of PDE-IV (AID 607; active means well fitted activation curve with a large enough effect in the main read-out, with a control signal flat, not every such curve was filed as active; further: % of control where 0% means no effect); conditions: HEK293 ACTOne CNG channel cells, membrane potential fluorescence; series mostly up to 22.9 µM
Summary of the method: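 The readout is membrane depolarisation from a cAMP-sensing CNG channel, detected with a potential dye at ex 535/em 590. Cells were HEK293-derived (endogenous PDE-IV) at 1000 cells/well, titrated up to 22.9 uM final.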

[9] = target: Cytochrome P450 3A4 (Homo sapiens) (UniProt P08684); assay: qHTS Assay for Inhibitors and Substrates of Cytochrome P450 3A4 (AID 884; active means well fitted curve in the direction sought with a large enough effect; an effect the other way counts as inactive or inconclusive; further: nearly all actives have a fitted effect of over 50% in size; further: potency means the concentration at half of the fitted maximal effect); conditions: recombinant CYP3A4, Luciferin-PPXE luminescence; series mostly up to 57.1 µM
Summary of the method: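 20 nM human CYP3A4 with 25 uM Luciferin-PPXE (at KM) in 200 mM KPO4, preincubated 10 min with compound; NADPH regeneration started a 60 min RT reaction. Luciferin detected by luminescence, normalized to 57 uM ketoconazole as full inhibition.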

[10] = target: Cytochrome P450 3A4 (Homo sapiens) (UniProt P08684); assay: qHTS Assay for Activators of Cytochrome P450 3A4 (AID 885; active means well fitted curve in the direction sought with a large enough effect; an effect the other way counts as inactive or inconclusive; further: nearly all actives have a fitted effect of over 65% in size; further: potency means the concentration at half of the fitted maximal effect); conditions: recombinant CYP3A4, Luciferin-PPXE luminescence, 60 min; series mostly up to 57.1 µM
Summary of the method: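 Steps: enzyme/substrate mix dispensed; compound added, 10 min RT; NADPH regeneration solution added, 60 min RT; luciferin detection buffer stops reaction; 20 min later luminescence measured.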

[11] = target: Cytochrome P450 2D6 (Homo sapiens) (UniProt P10635); assay: qHTS Assay for Inhibitors and Substrates of Cytochrome P450 2D6 (AID 891; active means well fitted curve in the direction sought with a large enough effect; an effect the other way counts as inactive or inconclusive; further: potency means the concentration at half of the fitted maximal effect; nearly all actives have a fitted effect of over 60% in size); conditions: recombinant CYP2D6, luciferin-ME EGE luminescence; series mostly up to 57.1 µM
Summary of the method: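 Human CYP2D6 (5 nM) with 30 uM Luciferin-ME EGE (at Km) in 100 mM KPO4, compound preincubated 10 min, then NADPH regeneration system for 60 min at room temperature. Luciferin read by luminescence; normalized to 1.43 uM quinidine.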

[12] = qHTS Assay for Lipid Storage Modulators (AID 1519; calls by dose curve); conditions: Drosophila S3 cells, BODIPY lipid droplet/cell ratio, laser cytometry, cells loaded with oleic acid; for activity change, negative = inhibition: at 57.5 µM (top of the series)
Summary of the method: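 Cells seeded at 5,000 per well were treated with compounds over a concentration series and loaded with oleic acid (400 uM, as added). Lipid droplet fluorescence (488 nm excitation, 500-530 nm channel) was read by laser-scanning cytometry and normalized to 20 uM Triacsin C.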

[13] = Primary qHTS for small molecule stabilizers of the endoplasmic reticulum resident proteome: Secreted ER Calcium Modulated Protein (SERCaMP) assay (AID 1508630; active means well fitted curve in the direction sought with a large enough effect; an effect the other way counts as inactive or inconclusive; further: on the % scale 0 is the no-effect control and ±100 the full control effect); conditions: SH-SY5Y GLuc-SERCaMP (Gaussia luciferase released on ER calcium loss) secretion, thapsigargin, luminescence; series mostly up to 38.4 µM
Summary of the method: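 GLuc-SERCaMP-expressing SH-SY5Y cells, pretreated 16 h with compound, are challenged with thapsigargin to empty ER calcium stores; after 4 h, coelenterazine is added directly to the medium and luminescence is imaged.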

[14] = target: Cytochrome P450 2C9 (Homo sapiens) (UniProt P11712); assay: qHTS Assay for Inhibitors and Substrates of Cytochrome P450 2C9 (AID 883; active means well fitted curve in the direction sought with a large enough effect; an effect the other way counts as inactive or inconclusive; further: on the % scale 0 is the no-effect control and ±100 the full control effect; nearly all actives have a fitted effect of over 60% in size); conditions: recombinant CYP2C9, luciferin-H luminescence, 60 min; series mostly up to 57.1 µM
Summary of the method: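 Human CYP2C9 (10nM) hydroxylated Luciferin-H (100uM, at its KM) to luciferin in 25mM KPO4. Compound was preincubated 10 min at 37C, then NADPH regeneration started a 60 min reaction at 37C. Luminescence was read after detection reagent, normalized to 57uM sulphaphenazole.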

[15] = Confirmation and Secondary Assay for Modulators of Hemoglobin Beta Chain Splicing at IVS2 654 locus (AID 910; active means well fitted curve in the direction sought with a large enough effect; an effect the other way counts as inactive or inconclusive;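 further: per-well total GFP intensity by laser scanning cytometry after 2-day treatment; % of control where 0% means no effect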); conditions: HeLa EGFP-654 splicing reporter, GFP fluorescence, 48 h; series mostly up to 38.3 µM
Summary of the method: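 HeLa cells stably carrying EGFP interrupted by mutant beta-globin IVS2-654 intron (CMV-driven) were treated with compound for 2 days at 37C; corrected splicing was scored as total peak GFP intensity per well (488 nm excitation, 500-520 nm emission).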

[16] = qHTS Assay for Identification of Small Molecule Agonists for Hypoxia Response Element Signaling Pathway (AID 914; active means well fitted activation curve with a large enough effect in the signal ratio, with a control signal flat, not every such curve was filed as active; the % refers to the signal ratio; further: % of control where 0% means no effect); conditions: ME-180 (cervical carcinoma) HRE-bla reporter, beta-lactamase ratio, CoCl2, 17 h; activation: stronger effect = higher value
Summary of the method: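 Reporter activity (beta-lactamase, CCF4 460nm/530nm ratio) in HRE-bla ME-180 cells is recorded after 17 h compound exposure with EC50 CoCl2 at 37 degrees Celsius. AC50 values come from titration data.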

[17] = Confirmation and Secondary Assay for Modulators of Hemoglobin Beta Chain Splicing at IVS2 705 locus (AID 930; active means well fitted curve in the direction sought with a large enough effect; an effect the other way counts as inactive or inconclusive;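 further: HeLa cells stably expressing the EGFP-705 splicing reporter; GFP fluorescence per well restored by corrected splicing of the IVS2-705 intron in EGFP; % of control where 0% means no effect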); conditions: HeLa EGFP-705 splicing reporter, GFP fluorescence, 48 h; series mostly up to 38.3 µM
Summary of the method: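 Stable HeLa line with EGFP disrupted by mutant beta-globin intron 2 (705). Overnight attachment, then 2 days of compound at 37C, 5% CO2. Signal: peak GFP intensity summed over objects 5-250 µm.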

[18] = measured here: cell count channel max response
[19] = measured here: lipid channel max response

Chain of 3',5'-cyclic-AMP phosphodiesterase 4B (Homo sapiens) (Q07343 whole entry, looked up): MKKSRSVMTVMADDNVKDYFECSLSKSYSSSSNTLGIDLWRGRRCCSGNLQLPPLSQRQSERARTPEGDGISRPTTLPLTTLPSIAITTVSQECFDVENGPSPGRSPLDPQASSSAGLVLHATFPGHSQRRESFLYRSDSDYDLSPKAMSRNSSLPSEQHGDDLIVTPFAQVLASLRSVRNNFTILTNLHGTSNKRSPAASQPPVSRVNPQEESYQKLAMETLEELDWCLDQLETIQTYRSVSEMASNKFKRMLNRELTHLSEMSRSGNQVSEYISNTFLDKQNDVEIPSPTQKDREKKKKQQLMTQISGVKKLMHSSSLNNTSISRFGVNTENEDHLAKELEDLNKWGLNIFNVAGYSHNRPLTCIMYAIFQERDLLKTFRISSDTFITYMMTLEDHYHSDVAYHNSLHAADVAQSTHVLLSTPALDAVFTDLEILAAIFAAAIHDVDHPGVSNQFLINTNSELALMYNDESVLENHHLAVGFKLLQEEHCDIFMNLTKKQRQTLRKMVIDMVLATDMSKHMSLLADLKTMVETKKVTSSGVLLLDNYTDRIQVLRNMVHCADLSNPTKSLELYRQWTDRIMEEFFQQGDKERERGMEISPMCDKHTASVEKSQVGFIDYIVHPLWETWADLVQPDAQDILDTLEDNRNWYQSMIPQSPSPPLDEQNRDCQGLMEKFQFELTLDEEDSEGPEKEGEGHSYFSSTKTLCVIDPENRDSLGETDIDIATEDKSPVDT
Chain of Cytochrome P450 3A4 (Homo sapiens) (P08684 whole entry, looked up): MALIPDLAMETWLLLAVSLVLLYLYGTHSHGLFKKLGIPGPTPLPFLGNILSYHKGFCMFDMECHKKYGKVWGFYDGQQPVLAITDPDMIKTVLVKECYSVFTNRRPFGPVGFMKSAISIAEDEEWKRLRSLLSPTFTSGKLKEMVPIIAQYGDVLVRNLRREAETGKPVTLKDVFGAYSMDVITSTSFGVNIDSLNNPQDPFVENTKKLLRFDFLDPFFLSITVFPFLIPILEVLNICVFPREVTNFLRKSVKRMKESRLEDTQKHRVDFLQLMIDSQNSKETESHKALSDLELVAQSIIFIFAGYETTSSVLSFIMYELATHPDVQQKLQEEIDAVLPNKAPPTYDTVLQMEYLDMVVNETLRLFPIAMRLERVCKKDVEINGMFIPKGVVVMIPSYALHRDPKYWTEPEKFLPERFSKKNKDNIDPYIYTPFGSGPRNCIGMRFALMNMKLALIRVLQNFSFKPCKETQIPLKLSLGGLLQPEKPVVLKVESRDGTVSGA
Chain of Cytochrome P450 1A2 (Homo sapiens) (P05177 whole entry, looked up): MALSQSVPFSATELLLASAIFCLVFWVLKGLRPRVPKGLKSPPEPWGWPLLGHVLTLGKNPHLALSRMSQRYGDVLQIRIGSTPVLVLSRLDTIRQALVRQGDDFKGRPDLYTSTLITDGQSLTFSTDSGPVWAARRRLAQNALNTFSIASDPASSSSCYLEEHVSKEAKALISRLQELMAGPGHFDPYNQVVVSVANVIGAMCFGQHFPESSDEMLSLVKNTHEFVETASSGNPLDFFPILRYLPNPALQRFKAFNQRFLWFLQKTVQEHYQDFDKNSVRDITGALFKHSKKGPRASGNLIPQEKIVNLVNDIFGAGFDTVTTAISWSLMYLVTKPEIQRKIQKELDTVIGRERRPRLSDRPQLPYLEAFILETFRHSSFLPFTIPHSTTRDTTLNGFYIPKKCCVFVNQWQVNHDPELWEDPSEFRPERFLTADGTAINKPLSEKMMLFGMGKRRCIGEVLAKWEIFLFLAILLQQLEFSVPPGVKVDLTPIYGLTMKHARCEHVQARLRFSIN
Chain of Lysosomal acid glucosylceramidase (Homo sapiens) (P04062 whole entry, looked up): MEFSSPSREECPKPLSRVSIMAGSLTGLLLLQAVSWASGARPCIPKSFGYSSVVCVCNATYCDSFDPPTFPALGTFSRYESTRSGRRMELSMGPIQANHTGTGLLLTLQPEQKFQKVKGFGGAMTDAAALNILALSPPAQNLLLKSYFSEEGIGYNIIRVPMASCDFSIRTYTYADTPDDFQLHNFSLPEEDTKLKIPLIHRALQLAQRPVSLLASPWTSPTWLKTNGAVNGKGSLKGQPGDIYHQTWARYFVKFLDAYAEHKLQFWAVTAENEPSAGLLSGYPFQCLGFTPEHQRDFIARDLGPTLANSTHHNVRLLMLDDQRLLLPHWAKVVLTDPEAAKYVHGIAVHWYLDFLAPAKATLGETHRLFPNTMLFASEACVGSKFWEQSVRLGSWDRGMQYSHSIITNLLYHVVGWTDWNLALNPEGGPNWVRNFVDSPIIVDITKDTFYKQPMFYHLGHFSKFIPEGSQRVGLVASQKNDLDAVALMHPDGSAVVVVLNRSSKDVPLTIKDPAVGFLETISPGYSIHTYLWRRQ
Chain of Glucocorticoid receptor (Homo sapiens) (P04150 whole entry, looked up, the tested form may be a part): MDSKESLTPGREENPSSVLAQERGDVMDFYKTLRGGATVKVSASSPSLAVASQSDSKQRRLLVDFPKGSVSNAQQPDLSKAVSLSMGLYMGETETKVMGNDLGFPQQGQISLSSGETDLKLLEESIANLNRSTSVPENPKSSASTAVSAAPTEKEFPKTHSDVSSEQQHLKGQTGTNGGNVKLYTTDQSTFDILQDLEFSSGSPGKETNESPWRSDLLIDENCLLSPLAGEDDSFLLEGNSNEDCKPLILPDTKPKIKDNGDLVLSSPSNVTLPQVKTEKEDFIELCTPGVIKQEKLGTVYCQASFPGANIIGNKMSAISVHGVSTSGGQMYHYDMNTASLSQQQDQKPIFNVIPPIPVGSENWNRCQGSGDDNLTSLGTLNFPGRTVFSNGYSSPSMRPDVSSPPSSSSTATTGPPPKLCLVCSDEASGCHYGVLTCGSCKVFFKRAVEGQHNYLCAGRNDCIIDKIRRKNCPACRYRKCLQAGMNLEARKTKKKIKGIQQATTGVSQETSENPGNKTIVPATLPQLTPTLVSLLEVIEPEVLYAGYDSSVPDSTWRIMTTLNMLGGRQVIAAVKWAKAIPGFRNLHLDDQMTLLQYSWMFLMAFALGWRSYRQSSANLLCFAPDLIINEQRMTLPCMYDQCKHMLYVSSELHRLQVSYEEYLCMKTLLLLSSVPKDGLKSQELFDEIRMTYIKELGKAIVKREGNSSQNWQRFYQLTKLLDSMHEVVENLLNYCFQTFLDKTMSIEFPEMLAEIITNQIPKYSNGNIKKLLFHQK
Chain of Cytochrome P450 2D6 (Homo sapiens) (P10635 whole entry, looked up): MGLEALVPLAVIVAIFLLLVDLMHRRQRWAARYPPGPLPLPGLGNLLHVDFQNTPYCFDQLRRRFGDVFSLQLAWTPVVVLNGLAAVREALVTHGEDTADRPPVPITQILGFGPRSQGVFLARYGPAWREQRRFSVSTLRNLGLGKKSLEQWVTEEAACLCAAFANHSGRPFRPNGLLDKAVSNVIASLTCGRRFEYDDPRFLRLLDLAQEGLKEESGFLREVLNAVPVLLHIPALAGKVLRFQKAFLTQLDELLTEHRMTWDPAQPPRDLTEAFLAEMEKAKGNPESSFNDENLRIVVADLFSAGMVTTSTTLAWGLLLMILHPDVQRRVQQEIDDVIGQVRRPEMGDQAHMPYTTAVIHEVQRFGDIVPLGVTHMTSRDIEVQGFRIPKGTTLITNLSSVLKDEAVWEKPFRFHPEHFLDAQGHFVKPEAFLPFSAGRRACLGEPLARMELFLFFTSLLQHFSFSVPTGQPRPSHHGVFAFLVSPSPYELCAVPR
Chain of Cytochrome P450 2C9 (Homo sapiens) (P11712 whole entry, looked up): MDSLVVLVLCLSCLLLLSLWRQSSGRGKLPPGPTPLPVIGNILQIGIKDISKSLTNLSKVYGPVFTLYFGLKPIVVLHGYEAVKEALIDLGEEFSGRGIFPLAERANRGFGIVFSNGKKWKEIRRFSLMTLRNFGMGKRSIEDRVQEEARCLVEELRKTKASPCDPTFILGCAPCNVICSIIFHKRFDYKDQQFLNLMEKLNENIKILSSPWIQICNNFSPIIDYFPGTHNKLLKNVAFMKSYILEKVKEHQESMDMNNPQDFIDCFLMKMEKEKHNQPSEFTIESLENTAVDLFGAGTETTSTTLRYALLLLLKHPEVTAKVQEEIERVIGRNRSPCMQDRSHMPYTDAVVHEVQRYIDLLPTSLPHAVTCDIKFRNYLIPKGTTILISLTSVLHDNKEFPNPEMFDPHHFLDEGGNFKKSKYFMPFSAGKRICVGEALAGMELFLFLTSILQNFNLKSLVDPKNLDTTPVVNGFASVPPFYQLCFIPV

Structure (SMILES)	Potency [1]	activity change, negative = inhibition [2]	Potency [3]	activity change, negative = inhibition [4]	activity, negative = inhibition [5]	Potency [6]	outcome [7]	Potency [8]	Potency [9]	Potency [10]	Potency [11]	activity change, negative = inhibition [12]	max response [12, 18] [%]	max response [12, 19] [%]	Potency [13]	activity change, negative = inhibition [14]	outcome [15]	activation [16]	outcome [17]
O=C(c1ccncc1)N1CCC2(CC1)CN(C(c1ccccc1)c1ccccc1)C2	> 11.4 µM (inactive)	4.62% (inactive)	15.8 µM (active)	16.7% (inactive)	-10.1% (inactive)	> 46 µM (inactive)	inactive	inactive	inactive	3.98 µM (active)	0.0251 µM (active)	4.23% (inactive)	-4.87	3.6	inactive				
CNc1nc(-c2ccccc2Cl)nc2ccccc12	5.87 µM (active)	-4.05% (inactive)	0.126 µM (active)	12.6% (inactive)	-8.45% (inactive)	> 46 µM (inactive)	inactive	inactive		inactive		5.07% (inactive)	-3.59	-2.38	inactive	75.1% [at 2.29 µM] (inactive)	inactive	11.6% (inactive)	inactive
COc1ccccc1CN1CC[C@@]2(CCCN(C(=O)c3c(C)noc3C)C2)C1	> 11.4 µM (inactive)	-0.263% (inactive)	inactive	-13.2% (inactive)	-3.34% (inactive)	> 46 µM (inactive)	inactive	inactive	1.58 µM (active)	inactive		6.24% (inactive)	6.8	12.8	inactive				
O=C(Oc1ccccc1)N1CCC2(CC1)CCN(c1ccccc1)CC2	> 11.4 µM (inactive)	20.6% (inactive)	inactive	-26.1% (inactive)	-1.28% (inactive)	> 46 µM (inactive)	inactive	inactive	inactive	3.16 µM (active)		-1.08% (inactive)	-1.11	-1.37	inactive				
CC(C)NC(=O)N1CCCC2(CCN(S(=O)(=O)c3ccccc3)CC2)C1	> 11.4 µM (inactive)	-4.26% (inactive)	inactive	-5.06% (inactive)	-5.18% (inactive)	> 46 µM (inactive)	inactive	inactive	7.94 µM (active)	inactive	0.316 µM (active)	4.51% (inactive)	20	26.7	inactive				
O=C(c1ccco1)N1CCC2(CC1)CN(c1ccccc1)C2	> 11.4 µM (inactive)	-1.6% (inactive)	inactive	28.4% (inactive)	-9.25% (inactive)	> 46 µM (inactive)	inactive	inactive	inactive	15.8 µM (active)		6.46% (inactive)	15.8	25.8	inactive			-3.45% (inactive)	
